Results published in PubChem BioAssay (NCATS).
Unmarked numbers belong to inactive results. Inconclusive results are not listed. Where a call stands in place of a potency, no number is given. Activity calls are given as the source filed them. The call rests on the fitted dose curve; in most records, active means well fitted curve in the direction sought with a large enough effect; inconclusive means small, poorly fitted or top-dose-only effect, or another doubt; inactive means no such curve, though single readings can be large; an effect the other way counts as inactive or inconclusive.

Key:
[1] = target: Cytochrome P450 2C9 (Homo sapiens) (UniProt P11712); test: qHTS Assay for Inhibitors and Substrates of Cytochrome P450 2C9 (AID 883); further: nearly all actives have a fitted effect of over 60% in size; further: potency means the concentration at half of the fitted maximal effect
How it was run: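 A luminogenic readout tracked human CYP2C9 (10nM) converting deoxyluciferin (100uM, at KM) in 25mM KPO4 during 60 min at 37C with regenerated NADPH. Values normalized to 57uM sulphaphenazole as complete inhibition.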

[2] = target: Cytochrome P450 3A4 (Homo sapiens) (UniProt P08684); test: qHTS Assay for Activators of Cytochrome P450 3A4 (AID 885); further: nearly all actives have a fitted effect of over 65% in size
How it was run: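 Steps: enzyme/substrate mix dispensed; compound added, 10 min RT; NADPH regeneration solution added, 60 min RT; luciferin detection buffer stops reaction; 20 min later luminescence measured.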

[3] = target: Cytochrome P450 3A4 (Homo sapiens) (UniProt P08684); test: qHTS Assay for Inhibitors and Substrates of Cytochrome P450 3A4 (AID 884); further: series mostly up to about 57 µM; nearly all actives have a fitted effect of over 50% in size
How it was run: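 20 nM human CYP3A4 with 25 uM Luciferin-PPXE (at KM) in 200 mM KPO4, preincubated 10 min with compound; NADPH regeneration started a 60 min RT reaction. Luciferin detected by luminescence, normalized to 57 uM ketoconazole as full inhibition.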

[4] = target: Cytochrome P450 2D6 (Homo sapiens) (UniProt P10635); test: qHTS Assay for Inhibitors and Substrates of Cytochrome P450 2D6 (AID 891);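 further: luciferin methyl ether substrate demethylated by CYP2D6 with NADPH regeneration; nearly all actives have a fitted effect of over 60% in size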
How it was run: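 Human CYP2D6 (5 nM) with 30 uM Luciferin-ME EGE (at Km) in 100 mM KPO4, compound preincubated 10 min, then NADPH regeneration system for 60 min at room temperature. Luciferin read by luminescence; normalized to 1.43 uM quinidine.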

[5] = target: Cytochrome P450 2C19 (Homo sapiens) (UniProt P33261); test: qHTS Assay for Inhibitors and Substrates of Cytochrome P450 2C19 (AID 899); further: nearly all actives have a fitted effect of over 60% in size
How it was run: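 NADPH-dependent conversion of Luciferin-H EGE (10uM, at KM) by 5nM enzyme in 50mM KPO4, 60 min at 37C following 10 min compound preincubation. Stopped with luciferin detection buffer; luminescence read after 20 min.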

Sequence of Cytochrome P450 2C19 (Homo sapiens) (P33261 whole entry, looked up): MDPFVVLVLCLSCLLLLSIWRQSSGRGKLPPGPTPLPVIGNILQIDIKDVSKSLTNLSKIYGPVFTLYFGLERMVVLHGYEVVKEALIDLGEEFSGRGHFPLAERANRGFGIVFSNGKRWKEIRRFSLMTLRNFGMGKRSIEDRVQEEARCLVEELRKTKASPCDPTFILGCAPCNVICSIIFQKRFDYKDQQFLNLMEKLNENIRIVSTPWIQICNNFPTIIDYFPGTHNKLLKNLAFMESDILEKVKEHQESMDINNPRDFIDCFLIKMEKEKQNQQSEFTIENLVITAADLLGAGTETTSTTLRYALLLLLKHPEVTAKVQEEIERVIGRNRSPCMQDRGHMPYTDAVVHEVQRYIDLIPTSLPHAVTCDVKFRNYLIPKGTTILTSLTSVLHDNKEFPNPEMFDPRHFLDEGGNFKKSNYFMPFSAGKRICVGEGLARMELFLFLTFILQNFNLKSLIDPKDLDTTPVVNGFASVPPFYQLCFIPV
Sequence of Cytochrome P450 2D6 (Homo sapiens) (P10635 whole entry, looked up): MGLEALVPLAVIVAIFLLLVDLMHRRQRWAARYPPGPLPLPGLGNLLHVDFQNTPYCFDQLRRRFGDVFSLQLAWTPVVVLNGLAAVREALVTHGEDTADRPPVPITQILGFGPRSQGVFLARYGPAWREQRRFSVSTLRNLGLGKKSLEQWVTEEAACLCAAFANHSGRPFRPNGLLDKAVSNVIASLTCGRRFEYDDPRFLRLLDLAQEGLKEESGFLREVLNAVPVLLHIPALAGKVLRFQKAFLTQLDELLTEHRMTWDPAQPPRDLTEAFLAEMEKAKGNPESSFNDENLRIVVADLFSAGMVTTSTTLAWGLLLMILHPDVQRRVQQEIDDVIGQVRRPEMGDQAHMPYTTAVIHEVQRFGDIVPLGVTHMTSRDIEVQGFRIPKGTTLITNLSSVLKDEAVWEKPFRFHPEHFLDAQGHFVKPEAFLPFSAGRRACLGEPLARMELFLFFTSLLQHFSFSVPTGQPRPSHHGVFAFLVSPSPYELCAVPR
Sequence of Cytochrome P450 3A4 (Homo sapiens) (P08684 whole entry, looked up): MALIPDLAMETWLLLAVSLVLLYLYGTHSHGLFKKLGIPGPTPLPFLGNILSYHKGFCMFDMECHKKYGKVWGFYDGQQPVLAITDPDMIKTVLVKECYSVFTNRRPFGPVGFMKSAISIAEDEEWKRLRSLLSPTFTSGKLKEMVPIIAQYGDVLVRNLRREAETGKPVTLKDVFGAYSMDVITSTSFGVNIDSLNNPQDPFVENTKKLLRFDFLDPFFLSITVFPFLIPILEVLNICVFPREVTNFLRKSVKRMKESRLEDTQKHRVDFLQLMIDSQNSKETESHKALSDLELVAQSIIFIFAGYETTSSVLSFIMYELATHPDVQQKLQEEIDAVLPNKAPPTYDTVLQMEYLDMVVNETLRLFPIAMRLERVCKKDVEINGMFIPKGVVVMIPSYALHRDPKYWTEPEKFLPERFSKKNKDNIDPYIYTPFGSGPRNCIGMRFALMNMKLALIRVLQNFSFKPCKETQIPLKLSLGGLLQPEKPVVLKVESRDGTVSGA
Sequence of Cytochrome P450 2C9 (Homo sapiens) (P11712 whole entry, looked up): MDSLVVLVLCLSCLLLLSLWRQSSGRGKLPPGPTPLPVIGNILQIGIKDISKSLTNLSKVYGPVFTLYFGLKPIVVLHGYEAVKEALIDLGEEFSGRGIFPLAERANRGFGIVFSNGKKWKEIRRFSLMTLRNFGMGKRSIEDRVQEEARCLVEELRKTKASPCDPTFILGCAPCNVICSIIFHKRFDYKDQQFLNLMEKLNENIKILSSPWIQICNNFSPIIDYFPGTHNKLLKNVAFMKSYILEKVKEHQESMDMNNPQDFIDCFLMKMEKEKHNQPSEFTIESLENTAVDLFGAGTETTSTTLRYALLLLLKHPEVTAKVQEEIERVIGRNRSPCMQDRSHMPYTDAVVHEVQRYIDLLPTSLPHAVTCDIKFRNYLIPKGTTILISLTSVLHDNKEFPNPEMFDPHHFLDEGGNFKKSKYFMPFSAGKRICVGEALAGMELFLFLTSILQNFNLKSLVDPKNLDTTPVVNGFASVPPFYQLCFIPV

Row | Compound | Potency [1] | activity change, positive = activation [2] | activity change, negative = inhibition [3] | Potency [4] | Potency [5]
1 | CCCNC(=O)OC[C@@H]1O[C@H](CCO/N=C\c2ccc(C(=O)N3[C@H](c4ccc(C)cc4)[C@@H](C)CC[C@H]3C(=O)OC)cc2)C=C[C@@H]1Oc1ccc(OC)cc1 | 3.98 µM (active) | -51.6% [at 11.4 µM] | – | – | –
2 | C=CC[C@@H]1C=C[C@@H](O/N=C\c2ccc(C(=O)N3[C@H](c4ccc(C)cc4)[C@@H](C)CC[C@H]3C(=O)OC)cc2)[C@@H](CO)O1 | 3.98 µM (active) | -42.6% [at 11.4 µM] | – | – | –
3 | COCC#Cc1ccc(C2NC(C(=O)O)CCC2C)cc1 (centres undefined) | inactive | – | -8.92% [at 11.4 µM] | inactive | inactive
4 | COC(=O)NC(c1cccc(C)c1)[C@@]1(C(=O)OC)CCCC1=O (some centres undefined) | inactive | – | -25.8% [at 11.4 µM] | inactive | inactive
5 | COC(=O)C/C=C1\c2ccccc2C(OC)C1C (centres undefined) | inactive | – | -21.3% [at 11.4 µM] | – | inactive
6 | COC(=O)NC(CC(C)=O)c1ccco1 (centres undefined) | inactive | – | -19.2% [at 11.4 µM] | inactive | inactive
7 | CCCCCCC#CC1C=CC(OC(C)=O)C(COC(C)=O)O1 (centres undefined) | inactive | -57.5% [at 11.4 µM] | – | – | –
8 | CCN1C(C)=C(C(=O)OC)C(c2ccccc2)N2C(=O)[C@](O)(C(=O)OC)CC(C(C)=O)=C12 (some centres undefined) | inactive | – | -13.9% [at 11.4 µM] | inactive | inactive
9 | CCCCCCCC#Cc1ccccc1/C=N/S(=O)C(C)(C)C (centres undefined) | inactive | -47.5% [at 11.4 µM] | – | inactive | inactive
